p53 reactivator – qHTS assay for re-activators of p53 using a Luc reporter; AID 504706, 2011; H1299 p53-A138V BP100-luciferase reporter, luminescence, 24 h; actives 0.063% (n = 320,000); Potency, µM (highest dose often 92.2 µM), for inactives: at the top dose activity change, positive = activation, most hits filed as activators; also: potency is read from the fitted curve at half-maximal effect; % of control where 0% means no effect; nearly all actives have a fitted effect of over 45% in size
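p53-null H1299 cells stably carrying temperature-sensitive p53-A138V and a BP100-luciferase reporter were pinned with compounds (4-point, 1:5 series) and held 24 hrs at 37 deg C. Luminescence was read 10 min after detection reagent.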
Nrf2 activator – qHTS of Nrf2 Activators | AREc32 ARE-luciferase reporter (MCF7-derived line), luminescence, 24 h | Potency, µM (series often up to 46.1 µM), for inactives: top-dose activation, usual class: activators | actives 0.31% (n = 410,000); also: potency is read from the fitted curve at half-maximal effect; % of control where 0% means no effect; nearly all actives have a fitted effect of over 65% in size
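Each well held 1000 AREc32 cells, which were incubated with compound for 24 hr at 37 deg C after overnight attachment, and ARE reporter activity was quantified by firefly luciferase luminescence.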
IL-2 act – qHTS of IL-2 Activators; IL-2 activation reporter assay, cell-based qHTS; stimulated with anti-CD3/CD4/CD28 beads; in transgenic mouse T cells; activation, % (series mostly up to about 46 µM); actives 0.065% (n = 360,000); in the data active = activation above about 50%; inconclusive = mostly about 30% to 49%; also: 0% is about no effect
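First, unstimulated transgenic mouse T cells were exposed to compound for 60 min. Next, anti-CD3/anti-CD4-coated beads with anti-CD28 were added. Finally, after 18 h at 37 degrees C, EGFP and DsRed were imaged.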
Nrf2 block – Nrf2 qHTS screen for inhibitors; A549 ARE-Fluc reporter, luciferase luminescence, 18-24 h; Potency, µM (doses to about 46 µM), without a hit: top-dose activity change, negative = inhibition, actives largely listed as inhibitors; actives 2.1% (n = 360,000); also: potency is read from the fitted curve at half-maximal effect; % is scaled to controls: 0 for no effect and ±100 for the full control effect; nearly all actives have a fitted effect of over 60% in size
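In this cell-based qHTS, ARE-driven firefly luciferase in A549 cells reports Nrf2 activity; the luminescent signal after BugLite lysis is the measured value, with a prior CellTiter-Fluor read for cell health.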
BRCA1 expr act – qHTS Assay to Identify Small Molecule Activators of BRCA1 Expression | actives 1.1% (n = 380,000) | Potency, µM (series often up to 46.1 µM), inactives show top-dose activation, actives largely listed as activators | MCF7-BRCA1-FFLuc reporter, luminescence, 48 h; response scale: scaled: vehicle 0%, 10 µM genistein 100% | AID 624202, 2012; also: potency is read from the fitted curve at half-maximal effect; nearly all actives have a fitted effect of over 80% in size
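MCF7 cells carrying a BRCA1-firefly luciferase reporter (2000 cells/well, phenol-red free MEM) were attached for 2 h at 37 °C, then given compounds for 48 h. Luminescence was read 15 min after luciferase reagent; activity normalized to genistein (10 microM) and DMSO.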
A549 viability – Nrf2 qHTS screen for inhibitors: counterscreen for cytotoxicity | AID 504648, 2011 | actives 0.16% (n = 390,000) | Potency, µM (series often up to 46 µM), for inactives: top-dose activity change, negative = cytotoxicity, actives largely listed as inhibitors | A549 ARE-Fluc cells, CellTiter-Fluor viability, 18-24 h; also: potency is read from the fitted curve at half-maximal effect; % is scaled to controls: 0 for no effect and ±100 for the full control effect
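A549 ARE_Fluc cells in 5% FBS OPTI-MEM were exposed to compounds in concentration-response for 18-24 h at 37 deg C. Viability was read by CellTiter-Fluor fluorescence (Ex 405/Em 525) after 30 min, before the luciferase read.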
The depositor's hits bear a star; ? = inconclusive; / = no result given; [ ] = another dose, or the depositor's remark. Compounds with a hit are over-represented: about 3.2% of the library has one in this group of screens. Unless noted, calls follow the shape of the dose curve; as a rule, active = well fitted curve in the direction sought with a large enough effect; inconclusive = small, poorly fitted or top-dose-only effect, or another doubt; inactive = no such curve, though single readings can be large; an effect the other way counts as inactive or inconclusive.

SMILES	p53 reactivator	Nrf2 activator	IL-2 act	Nrf2 block	BRCA1 expr act	A549 viability
S=C(NCC1CCCO1)N1CCN(c2nc(-c3ccc(Cl)cc3)cs2)CC1 (stereo unspecified)	-2%	5%	-4	16µM*	-76%	?
CCCc1nc(-c2ccc(-c3ccc(F)cc3)cc2)no1	20%	2%	-2	0%	4µM*	-3%
Cc1ccccc1CNC(=O)Nc1ccc(Cl)cc1	/	2%[9.22 µM]	-1	15%	7.1µM*	7%
CCSc1ncc(Cl)c(C(=O)Nc2ccc(S(=O)(=O)N3CCC(C)CC3)cc2)n1	/	-1%	/	?	/	16%
Cc1ccc(S(=O)(=O)C2(S(=O)(=O)c3ccc(C)cc3)CC2)cc1	-2%	3%	-3	23µM*	-34%	-15%
O=C(Nc1cccc(Br)c1)c1ccc(Cl)c(S(=O)(=O)N2CCOCC2)c1	-1%	-1%	-2	10µM*	-60%	?
O=C1c2ccccc2C(=O)N1c1cncc2ccccc12	/	/	/	21%	/	4%
COCCCNC(=O)C1CCN(C(=O)c2cc3sccc3n2Cc2ccc(Cl)cc2)CC1	/	1%	/	?	/	-15%
Cc1ccc(S(=O)(=O)N[C@H](CNCc2ccccc2)C(C)C)cc1	/	/	-1	/	/	/
COc1ccc(OC)c(NC(=O)CSC2=Nc3ccccc3C3=NC(CCC(=O)NCc4ccccc4)C(=O)N23)c1 (stereo unspecified)	/	6%	/	/	/	6%
COc1ccc(C(O)c2nccc3cc(OC)c(OC)cc23)cc1OC (stereo unspecified)	-1%	2%	-3	21µM*	-37%	-14%
COc1cc(-c2nnc(NC(=O)CCS(=O)(=O)c3ccccc3)o2)cc(OC)c1OC	-20%	11µM*	-1	4%	-50%	-26%
O=C(NCCc1ccc(Cl)cc1)c1ccc(CSCc2ccc(Cl)cc2)o1	/	0%	/	/	/	-2%
Cc1ccc(NC(=O)C2CCCN(S(=O)(=O)c3cnc[nH]3)C2)cc1C (stereo unspecified)	1%	-1%	0	-13%	8%	2%
Fc1cccc2sc(N3CCCCC3)nc12	?	3%	0	0%	13µM*	19%
O=C(Nc1cc2c(oc1=O)CCCC2=O)c1cccc(Cl)c1	1%	11µM*	-2	16%	-23%	7%
COc1cc(OC)c(NC(=O)COCc2cc(-c3cccs3)on2)cc1Cl	/	?	/	0%	/	2%
CCCNc1ccc(-c2nc(-c3ccncc3)no2)cc1[N+](=O)[O-]	/	0%	/	4%	-3%	1%
C/C(=N\OC(=O)c1ccc(F)cc1)c1sc(-c2ccccc2)nc1C	?	5%	-4	/	2.8µM*	4%
CC(=O)Nc1cccc(NC(=O)c2ccc3[nH]c(C)c(C)c3c2)c1	13%	5%	-3	-5%	10µM*	-5%
CCOc1ccc(-c2c(C)nn3c(C)c(C(=O)NCCc4ccc(C)cc4)cnc23)cc1OCC	/	0%	/	-9%	/	2%
COc1ccccc1NC(=O)N1CCOc2ccccc21	/	4%	/	-16%	/	-1%
COc1ccc2[nH]c3c(Cl)ncnc3c2c1	13%	0%[9.22 µM]	0	0%	24%	0%
COCCn1c(-c2ccc(OC(F)(F)C(F)C(F)(F)F)cc2)nc2c1c(=O)[nH]c(=O)n2CC(C)C (stereo unspecified)	-3%	11%	0	18µM*	-50%	-8%
CCOc1ccc(NC(=O)CCc2c(C)nc3cc(-c4ccc(Cl)cc4)nn3c2C)cc1	/	-3%	/	?	/	-8%
SMILES	p53 reactivator	Nrf2 activator	IL-2 act	Nrf2 block	BRCA1 expr act	A549 viability
Cc1cccc(C(=O)NCC(=O)N2CCN(c3ccc(Cl)cc3)CC2)c1	-5%	-1%	-3	?	-19%	-1%
Cc1ccc(OCc2ccc(C(=O)NCc3cccnc3)cc2)cc1C	-5%	3%	-4	23µM*	-21%	-18%
Cc1cc(=O)[nH]c2n[nH]c(-c3ccccc3)c12	?	3%	19	5%	11µM*	-3%
CCOc1cnc(-c2ccc(OC)cc2)o1	?	5%	-1	/	7.9µM*	-3%
Cc1cc(C)n2ncc(C(=O)Nc3ccccc3)c2n1	/	/	/	20%	/	1%
CCN(CC)CCNC(=O)c1cc2c(-c3ccc(Cl)cc3)nn(C)c2s1	-2%	-5%	-4	19%	-75%	-21%
C[C@@H]1CN([C@H](C)CO)C(=O)c2cc(NC(=O)Nc3ccc(C(F)(F)F)cc3)ccc2O[C@H]1CN(C)S(=O)(=O)c1ccccc1	3%	0%	1	16µM*	-60%	?
CCCc1cc(F)c(S(=O)(=O)N2CCN(S(=O)(=O)c3ccc4c(c3)OCCO4)CC2)cc1F	/	/	/	13%	/	1%
COc1ccc(C(=O)CCC(=O)Nc2ccc(C)c(Cl)c2)cc1	/	0%	/	/	/	3%
COc1ccc(OC)c(CNC(=O)c2ccc(-c3nc(CSc4ccccc4)c(C)o3)cc2)c1	/	0%	/	-26%	/	?
Cc1ccc(NC(=O)Nc2cccs2)cc1	?	15%	-1	?	1.3µM*	10%
CCCSC1=N/C(=C\C=C\c2ccco2)C(=O)S1	6%	10µM*	2	6%	-15%	-4%
Cc1cccc(NC(=O)Cn2c(=O)c3cccn3c3ccccc32)c1C	/	-1%	/	23µM*	/	-17%
CCn1c(C)nc2cc(C(=O)NNC(=S)Nc3ccccc3Cl)ccc21	?	3%	-1	-8%	4µM*	-1%
Cc1cc(C)c(NC(=O)CN2c3ccccc3S(=O)(=O)c3ccccc32)c(C)c1	/	3%	/	?	/	7%
CCOc1ccc(NC(=O)c2ccc(F)c(S(=O)(=O)N3CCN(c4ccccn4)CC3)c2)cc1	19%	1%	-1	?	-91%	-14%
Clc1ccc(-c2cnnc(-c3ccccn3)n2)cc1	?	5%	1	?	?	0%
COc1ccc(CNC(=O)Cc2ccc(NC(=O)N3CCCCc4ccccc43)cc2)cc1	/	3%	/	-11%	0%	0%
CNc1cc[n+](C)c2ccccc12	/	/	/	/	0%	/

High-throughput results from PubChem.
